Screening data as filed in PubChem.
FGF22 binding: shifts melting point of recombinant human FGF22 | 1.5% of 340,000 active | Q9HCT0 | activity (Tm shift, normalised), % at 9.99 µM | recombinant FGF22 thermal shift, SYPRO orange fluorescence; percent of sucrose octasulfate shift, DMSO zero;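 active = mean Tm shift, scaled 0 neutral to 100 positive control, at about 1.3% or above, every replicate too, limit read from the data; inconclusive = no clear call, values can overlap the other calls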
MITF act: MITF TRPM1 promoter activation in melanoma cells. activation, % at 12.5 µM. SK-MEL-5 TRPM1-promoter luciferase, 24 h; % of positive control, neutral wells = 0. 0.75% of 300,000 active. AID 588334;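 active = mean activation of at least 80% with every replicate also reaching 80%; inconclusive = mean reaches 80% but some replicate falls short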;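 also: 0% = neutral control wells and 100% = parthenolide positive control wells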
AF4-AF9 inh: MLL-AF4/AF9 protein interaction inhibition; P42568; AlphaScreen, biotin-AF4 peptide binding to FLAG-AF9; inhibition, % at 10 µM; 0.47% of 350,000 active;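 active = every replicate reaching a set inhibition limit, whatever the replicate mean, cut at about 25% in these data; inconclusive = mean inhibition reaches that limit but some replicates miss it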;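 also: 0% = plate neutral control median and 100% = total signal loss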
Target sequence (P42568 whole entry, looked up): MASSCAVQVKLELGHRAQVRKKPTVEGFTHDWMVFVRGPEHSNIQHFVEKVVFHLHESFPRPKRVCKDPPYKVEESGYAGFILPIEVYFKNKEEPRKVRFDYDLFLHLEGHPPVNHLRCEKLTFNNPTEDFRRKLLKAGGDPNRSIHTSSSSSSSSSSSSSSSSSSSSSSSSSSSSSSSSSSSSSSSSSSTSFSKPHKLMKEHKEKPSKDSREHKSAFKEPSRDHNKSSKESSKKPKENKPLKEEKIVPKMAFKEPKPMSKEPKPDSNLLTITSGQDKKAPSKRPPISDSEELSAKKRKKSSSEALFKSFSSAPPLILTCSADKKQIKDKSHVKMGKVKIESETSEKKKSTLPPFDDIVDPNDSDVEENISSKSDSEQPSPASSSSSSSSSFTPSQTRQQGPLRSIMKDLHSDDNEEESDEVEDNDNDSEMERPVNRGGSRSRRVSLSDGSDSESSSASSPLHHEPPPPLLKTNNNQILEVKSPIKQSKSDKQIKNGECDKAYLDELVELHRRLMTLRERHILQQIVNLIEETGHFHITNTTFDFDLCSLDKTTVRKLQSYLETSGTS
SMARCA2 act: increases SMARCA2 function in MMTV reporter cells; 1% of 370,000 active; activation, % at 9.1 µM; MG213 cells, MMTV-luciferase reporter, dexamethasone, overnight; in the data active = activation above about 7.8%;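 also: 0% = vehicle wells and 100% = reference activator wells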
Wnt bcat act: Wnt/beta-catenin pathway activation; Wnt/beta-catenin reporter cell assay, activator, plate reader; activation, % at 9.35 µM; 1.2% of 300,000 active; in the data active = activation above about 30%, passing the limit was not always enough; inconclusive = no clear call, values can overlap the other calls;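 also: 0% = neutral control wells and 100% = positive control wells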
esBAF inh: inhibitors of esBAF chromatin remodeling in mouse ES cells. Bmi1-luciferase knock-in reporter, 24 h; 100% = twice the neutral-well signal. reporter increase, % at 12.5 µM. 2% of 350,000 active; in the data active = activation above about 40%; inconclusive = no clear call, values can overlap the other calls;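 also: 0% = median of the plate's neutral control wells and 100% = double that signal; a rise in the Bmi1 reporter signal indicates esBAF inhibition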
* = called active by the depositor; ? = inconclusive; . = no result shown; ! = a repeat was not active. Rows were chosen to be rich in hits. Some 4.3% of all compounds tested hit in one or more screens of this group.

SMILES	FGF22 binding	MITF act	AF4-AF9 inh	SMARCA2 act	Wnt bcat act	esBAF inh
O=C(c1c(O)cc(O)cc1O)C1c2c(cc(O)c3c2O[C@H](c2ccc(O)cc2)[C@@H](O)C3)OC1c1ccc(O)cc1 (stereo partly specified)	1.5*	16	12	2	2	16
O=C(c1cc(COc2ccc(F)cc2Cl)on1)N1CCCCCCC1	0	30	-1	-2	5	25
CCCN1C(=O)/C(=C/c2ccc(N3CCOCC3)cc2)NC1=S	0	13	8	-3	-2	.
Cc1ccc(-c2cc(C(=O)N3CCN(c4ccccc4O)CC3)c3ccccc3n2)cc1	0	35	-1	1	16	55*
C[C@H](CO)N1C[C@H](C)[C@@H](CN(C)S(=O)(=O)c2ccc(F)cc2)Oc2ccc(NS(=O)(=O)c3cn(C)cn3)cc2C1=O	0	.	-1	.	.	1
O=C1CN(C(=O)OCc2ccccc2)c2ccccc2N1	.	58	.	6	22	50*
COc1ccc(-c2nnc3c4ccccc4c(C)nn23)cc1	.	18	.	6	47*	72*
COc1cccc(NC(=O)Nc2ccc3c(c2)OC[C@H](C)NC[C@@H](C)[C@@H](OC)CN(C)C3=O)c1	0	.	13	.	.	9
C[C@@H]1CN([C@@H](C)CO)C(=O)Cc2cc(NC(=O)Nc3ccccc3)ccc2O[C@H]1CN(C)S(=O)(=O)c1ccccc1	0	.	-10	.	.	8
COc1ccc(CNC(=O)C[C@@H]2C=C[C@H](NC(=O)c3cccc(F)c3)[C@@H](CO)O2)cc1	0	.	-3	.	.	3
CCOC(=O)c1sc(NC(=O)Nc2ccccc2Cl)cc1C	.	33	.	1	13	.
O=C(Nc1nnc(C23CC4CC(CC(C4)C2)C3)s1)c1ccco1	.	78	.	0	41*!	31
COc1cccc(C(=O)O/N=C(\N)c2ccc([N+](=O)[O-])cc2)c1	.	15	.	-2	.	55*
Cc1cc(NC(=O)c2ccccc2)ncc1NC(=O)c1cccs1	0	32	0	2	13	.
COC(c1ccccc1)c1nnc(CCC(=O)N(C)C(C2CC2)C2CC2)o1 (stereo unspecified)	44*	26	-2	4	18	.
COc1ccc(-n2c(SCC(=O)Nc3cccc4ccccc34)nnc2-c2ccco2)cc1	.	.	.	1	.	.
O=C(Nc1ccccc1)N1CC(=O)N2[C@H](CO)[C@H](c3ccc(C#CC4CC4)cc3)[C@@H]2C1	.	.	0	.	.	.
CC(=O)OC1(C(C)=O)CCC2C3CC4OC45CC(O)CCC5(C)C3CCC21C (stereo unspecified)	0	4	7	-2	-1	-9
COc1ccc(C(=O)Nc2ccc3c4c(cccc24)CC3)cc1	.	87*	.	2	15	.
COc1ccc(NC(=O)Nc2ccc3c(c2)C(=O)N([C@H](C)CO)C[C@@H](C)[C@@H](CN(C)S(=O)(=O)c2c(C)noc2C)OCCCC[C@H](C)O3)cc1	0	.	0	.	.	.
C/C(=N\N1CCN(C2c3ccccc3-c3ccccc32)CC1)c1cccnc1	.	.	.	1	.	7
CC1CN(C(=O)C(C)N2CCN(c3cccc(Cl)c3)CC2)CC(C)O1 (stereo unspecified)	0	6	0	1	-9	.
O=C(Nc1ccc(NC(=O)c2cccs2)cc1)c1ccc(Br)o1	.	-5	.	2	.	.
N/C(=N\OC(=O)COc1ccc(Br)cc1)c1ccncc1	0	16	3	-2	-2	6
Cc1ccc(S(=O)(=O)/N=C2/C=C(C3C(=O)CC(C)(C)CC3=O)C(=O)c3ccccc32)cc1	.	.	.	-8	63*	?
SMILES	FGF22 binding	MITF act	AF4-AF9 inh	SMARCA2 act	Wnt bcat act	esBAF inh
COc1ccc(C(=O)Nc2cccc3c2CCCC3)c(OC)c1	0	.	-2	-1	36*	.
Cc1ccc(-c2c(C)cc3oc(=O)cc(-c4ccccc4)c3c2C)cc1	0	-1	4	-3	-2	-8
CCOc1ccc(/C=C/C(=O)Nc2cccc(C(C)=O)c2)cc1	.	31	.	2	.	59*
CCc1nnc2c3cnn(-c4ccccc4)c3ncn12	.	99*	.	5	?	64*
Cc1ccccc1CNC(=O)Nc1ccc(Cl)cc1	0	63	3	7	10	61*
O=C(Nc1ccc(N2CCCC2)c(Cl)c1)c1cccnc1	.	?	.	2	7	49*
COC(=O)[C@]12CCCCC=C1N(Cc1ccc(OC)cc1)C(=O)[C@@H]2CC(=O)NCc1cccs1	.	.	.	-2	.	.
COc1cc2c3c(c1OC)C1(C=CC(=NNC(N)=O)C=C1)CC3N(C(C)=O)CC2 (stereo unspecified)	43*	7	-4	0	.	.
O=c1c2ccccc2nc(SCc2nnc(-c3ccccc3Br)o2)n1-c1ccccc1	0	-3	-7	2	0	3
O=C(c1ccccn1)N1C[C@H]2[C@@H](c3ccccc31)[C@@H](CO)N2C(=O)C1CCCC1	0	.	0	.	.	2
O=C(Cc1ccccc1[N+](=O)[O-])NCc1ccc(Cl)cc1Cl	.	94*	.	2	17	.
Cc1cccc(N/C(N)=N/c2nc(C)cc(=O)[nH]2)c1	43*	-1	0	1	-2	.
CC(CCc1ccccc1)NC(=O)C(Cc1ccccc1)NS(=O)(=O)c1cccs1 (stereo unspecified)	.	-3	.	-5	-7	-8
O=C(COC(=O)CCC(=O)c1ccc(F)cc1)Nc1ccccc1	0	9	-2	-2	-2	.
Cc1ncoc1C(=O)Nc1ncc([N+](=O)[O-])s1	0	10	-1	2	37*	.
CN(C(=O)CS(=O)(=O)Cc1ccccc1Cl)c1ccccc1	43*	-4	-1	-4	1	5
Nc1ccccc1C(=O)/C=C/c1ccc2c(c1)OCO2	0	85*	19	7	35*	73*
O=C(C[C@H]1CC[C@@H]2[C@H](COC[C@@H](O)CN2C(=O)Nc2ccc(C(F)(F)F)cc2)O1)NCC1CCCCC1	0	.	-2	.	.	18
Nc1nc(SCc2ccc(Br)cc2)c2ncn(C3OC(CO)C(O)C3O)c2n1 (stereo unspecified)	44*	-6	1	6	-3	0
CCCS(=O)(=O)NC(=O)C1(C)CCCN(C(=O)c2cccc3ccccc23)C1 (stereo unspecified)	0	.	-2	5	-1	-8
Cc1cccc(C(=O)c2c(N)sc3c2CCCC3)c1	.	18	.	0	37*	.
Cc1nc2ccccc2nc(=O)c1NNc1ccccc1	0	102*	3	4	25	.
Clc1ccc(-c2nnc(N3CCCC3)nn2)cc1	.	.	.	4	35*	-26
COc1ccc(-c2nnc(-c3cccs3)o2)cc1OC	.	78	.	8	16	28
COc1ccccc1C(=O)Nc1ccc2c(c1)C(=O)N(C)C[C@@H](OC)[C@H](C)CN(C)[C@@H](C)CO2	0	.	1	.	.	4
COC(=O)C[C@@H]1CC[C@@H]2[C@@H](COc3ccc(NC(=O)Nc4ccc(C#N)cc4)cc3C(=O)N2C)O1	0	.	-12	.	.	2
CCCOC(=O)c1ccc(NC(=O)C2CCCO2)cc1 (stereo unspecified)	.	.	.	2	.	50*
Fc1ccc(-c2cn3cc(C(F)(F)F)cc(Cl)c3n2)cc1	.	39	.	6	49*	46*
O=C(Nc1nc(-c2ccc(Cl)s2)cs1)c1ccccc1	.	27	.	-4	16	50*
